Results: article PMC12864922, “TDP-43 directly inhibits mRNA accumulation in neurites through modulation of mRNA stability”
The full ranking holds about 9,900 sequences; the median of “r (bound/input frequency ratio)” is about 0.7, and the highest 2% start at about 6.5. What follows is part of a selection rich in the highest values, with near analogues and random picks from the rest.

B1: ENSMUSG00000028439.214|Fam219a|183:189;217:221 (ssRNA)
RNA: GGGAGUUCUACAGUCCGACGAUCGCUUCGAUAUCCGCAUGCUAUCUGGAACCUGGGUUCUGGUCCCAGCCUCGGCAUUCUCCCUGAGCUCCUAAGCAAUUCCCAGGCUUCUCUAGGGCUUCAGUUCUCACAACUGGAAAAUAAAGAGUAGCUGACAUCACCGACAGAGUCUUUUCAUACCAGAAGGAAUUUCUUCACAGGAGUUUCUGCAAAAGACUAUGACAUCACACACACUGUGGUCUCACGAGGUACCUGGAGGUCAUACUGCACGGACAUGGGAAGUACGUGAAGAUUUAUUUCGGGACUCUUGCGGUCGCACUAGUGUGGAAUUCUCGGGUGUCAAGG
B2: ENSMUSG00000004113.200|Cacna1b|94:98 (ssRNA)
RNA: GGGAGUUCUACAGUCCGACGAUCGCUUCGAUAUCCGCAUGCUACCUGAUCUCUGGCUCUGAGCAUCGUGGAUGAGGUACGGCCUCAGGAAGCAUCGGGUGGAUUGGGUGGGAGCUGCUCAGAGCAGCACGGGGGCUACACACUUAGGGACAUUGACAGUGUCCAUCAGCAUGUCAGAGAAGCAGCUGUAGUGCCCGUGUUUCUCCCUGAGUCAUGGGUUCUGAAGAAGCCAGAGCGGCACAAUGCGUGCUUGCAUGAGGCACUUUCAGCCUUUUUAAAUCUGACUCUCAGGGAUGGGAUGCCUCUCUUGCGGUCGCACUAGUGUGGAAUUCUCGGGUGUCAAGG
B3: ENSMUSG00000090935.682|Synj2bp (ssRNA)
RNA: GGGAGUUCUACAGUCCGACGAUCGCUUCGAUAUCCGCAUGCUAACUGUCAGGAGCUCUCUCUCUCUGCUUAGAAUCAUCCAGACAGCGGGCUGGUCAGCCCACAUUAAAUAAGAACAUGUGGGACUAGAAUUCAGUCAACAAUGACAUGUUUCAUCAGGUGGUUAAAAUGUACAGAUUCUGUUGGAAAUGUUCCAUGGUAUUUCAAUAGCCAGAAUGAAGAACUGGGCUAAGUCCAGAGCUCUGCUCUCUGAGCAUCUGCCCCAGAUACAGAGGCAGAGUAUGAAGUGGAACAUUGUUUUAUUCUCUUGCGGUCGCACUAGUGUGGAAUUCUCGGGUGUCAAGG
B4: ENSMUSG00000029028.246|Lrrc47|180:184 (ssRNA)
RNA: GGGAGUUCUACAGUCCGACGAUCGCUUCGAUAUCCGCAUGCUAUCCUCGUGGCAGACCCUGGACAACGCUGGUAGCUGUUCUCCAUGAGACACGGCUGCUCACAGGUCCCUUUGAGUGGCUGUGGCAAGUACUCACCUACUAAGUGUUUAGGGUGGAGCUAUCCUGUGCUCACCCUGUCUCCCCCCAGUUCCUGCUGUUCCCUCCAGCCCAGCCCAGCCCAGCACACAGAUUCAUUGAGAUUUUUGAAACUGUUUUUACAGAUUCAAGCAGAACGCCUCUUUGUUCUAAUAAAAACCCUUGGUCUCUUGCGGUCGCACUAGUGUGGAAUUCUCGGGUGUCAAGG
B5: ENSMUSG00000061578.401|Ksr2 (ssRNA)
RNA: GGGAGUUCUACAGUCCGACGAUCGCUUCGAUAUCCGCAUGCUAUUAAUGUACAGACAUCUGGAUCAAGGGAUUAAAAAAAAAAGAAUCAGUCUCUUCCCGGAGGAAGCAUCCGGGGGAAAUGUAUUCCUUCGCCCUGCAAGGAGCCAAUGGGAAGAGAGGGGACCAUAUAGUUAGAGACAUUCCCUACCCCCCGACCACUGACCCGUCCAGACCCUCGCUUCUUACAAUGCCUCUUCUUCUGCCAGACCAGCCACCUGCCCCACUAACACCAAAUGGCUUCUGUCCCUGCUUCACGUUGCAAACUCUUGCGGUCGCACUAGUGUGGAAUUCUCGGGUGUCAAGG
B6: ENSMUSG00000061578.1371|Ksr2 (ssRNA)
RNA: GGGAGUUCUACAGUCCGACGAUCGCUUCGAUAUCCGCAUGCUACUUACAUCUCUGACCCAGUGAUCUUUCUAGGGGUCUGUCACAUGUCCCAACAGGUGGACAGCUCUCCAAGUCACCAACCUGAGGAAAAUAUCCCUCCUUGUAAAAAGGCUUUCUCUUUGUAAAUGAUUCUGUUGCCUUUUUCUAAACACAAAGUAUAUAUACCUAUAAAUGCUAUAUAUAUUAUAUAUGUGUAUAUACAUAAAGACUACUUCUUGUACAGCCCUCCACGGACCUCAGGCCCACUGUUUUCUCCAUGUCUGCUCUUGCGGUCGCACUAGUGUGGAAUUCUCGGGUGUCAAGG
B7: ENSMUSG00000022095.129|Fam160b2|254:258 (ssRNA)
RNA: GGGAGUUCUACAGUCCGACGAUCGCUUCGAUAUCCGCAUGCUACAGCUGGUUCCUCUCUGGCGCCUUCUGAACCCGUCUCAGCAAGUCCGAAACACCUGGGCAGAGAGGUCAUUGACCAGGGAUGGGGGCCCUUGCCCUCUGAAUCCUGCCCAGUGCCCAGGGGUCCAGGUGGAAUGUGGUCCUGGGGACUAUAGGAACUCAAGGUACAGAUGGGACAGGGCACCCCAACUCCAAACCCCAGAAGCCUAGUGAGGCUAGGCCGAGACACAAGCAGAUAGCUCUGGCAUUGUUCUUCCAUACUCCUCUUGCGGUCGCACUAGUGUGGAAUUCUCGGGUGUCAAGG
B8: ENSMUSG00000042529.446|Kcnj12 (ssRNA)
RNA: GGGAGUUCUACAGUCCGACGAUCGCUUCGAUAUCCGCAUGCUAAGCCCAUCUGGUGCUGUGCACCUGGUCCUUGUCCAGCCGAGGGCCUGGGGGCAGAAGAACACACCAUAGGGAGGCCCUUGUAUGGGUGUCUGCCCUAUGUGAGGUCAUAGAAUGUUAAAUCUAUUUUAAACGGUGAAACUGGAGAAUUUUCAUGUUAUUUUCAAUAAUAGUGGUAUCUAAAGAUGUAGGCAACAAGACUAGACCACAUUAAAUGCAUUUUGAUCUCUUUGAAUGCUACUGUGUUGAGAUGUGCGUCUCACCUCUUGCGGUCGCACUAGUGUGGAAUUCUCGGGUGUCAAGG
B9: ENSMUSG00000022095.98|Fam160b2|79:83 (ssRNA)
RNA: GGGAGUUCUACAGUCCGACGAUCGCUUCGAUAUCCGCAUGCUAGGGGAAGCCCCCUCUUCCUGCUCUACCCUCCUGGAGGCUGUUGCAAAAUUCCCAACUGCCUCCUGGCAGAGGCCCAAACAUACCUCUGCGCCCAGGCGGGGGCAGCUGCUAACAAGAGCCCUGGCGCAGCUGCAGCCAGGGCAGGCGAGAGCCUUGGAGCUGGGUGCCAGGCUCCAGCUCCAGCUCCAGCUGGUUCCUCUCUGGCGCCUUCUGAACCCGUCUCAGCAAGUCCGAAACACCUGGGCAGAGAGGUCAUUGACCUCUUGCGGUCGCACUAGUGUGGAAUUCUCGGGUGUCAAGG
B10: ENSMUSG00000090935.122|Synj2bp|46:51;222:232 (ssRNA)
RNA: GGGAGUUCUACAGUCCGACGAUCGCUUCGAUAUCCGCAUGCUAUUCGUGAGAUACCGAAAGCAGCUUUGAAAUGCUUGCUGUCUUCCACACACACCAAUGAACUCUCUCUCUCACUCACCAUCUCUGACAUCCUCCCAUAUUCUUUCUCCUCCACAUAGCCAAUACAAGAUUUAAAGUGACUGCUUAUCACCCAAAACCCUGCUAUUCAAAAUCUCCUAUUCUAAUGGAAGAGUACAGGGGUUAUUUGAAGAAAAGCUGUGGUGCACACACACACGGGGAAGCCUUGCUUAGAAUGAAUGAGACUCUUGCGGUCGCACUAGUGUGGAAUUCUCGGGUGUCAAGG
B11: ENSMUSG00000058297.93|Spock2 (ssRNA)
RNA: GGGAGUUCUACAGUCCGACGAUCGCUUCGAUAUCCGCAUGCUAAGGGAGGGCAGGCAGCUGAAAGCUGAGCGUCCUCCCCAAAUUGGGCUGAUUUGAUAUGAAAGCCCCACCACGGUCUUGUGGUGAUGAGGCAGGACCUGUACACACAGCAAGGCUUACUAUCCGUCUCCUGACAUCCGAAGAGCUCGUCGCAGGUGUGUCUAAUGGCCCUUGGGCUGCACGUGGUUAAGCAUAGCUGUCUCUGUGGCCCAACACAAAGAGGUAAACUUACUUAAAACACAGGGGUUUUGUUGCUGUUUGUUCUCUUGCGGUCGCACUAGUGUGGAAUUCUCGGGUGUCAAGG
B12: ENSMUSG00000004113.177|Cacna1b|55:59;63:67;78:82;232:236 (ssRNA)
RNA: GGGAGUUCUACAGUCCGACGAUCGCUUCGAUAUCCGCAUGCUAGUAACUUUAAAAAAAAAGUCAACAUGUAGGAAGGUCUCCAUUUUGCAUUGUUUCACACACUUCAUACCAAUGUUCCUCAUACUUUCUACCCUGCCUGGGAUGUCCCCAAUGACCCUGGCUCCUCUGCUCAACCAAGUGCCUGAUCUCUGGCUCUGAGCAUCGUGGAUGAGGUACGGCCUCAGGAAGCAUCGGGUGGAUUGGGUGGGAGCUGCUCAGAGCAGCACGGGGGCUACACACUUAGGGACAUUGACAGUGUCCAUCUCUUGCGGUCGCACUAGUGUGGAAUUCUCGGGUGUCAAGG
B13: ENSMUSG00000042529.443|Kcnj12 (ssRNA)
RNA: GGGAGUUCUACAGUCCGACGAUCGCUUCGAUAUCCGCAUGCUAGAUGAAGCAGCUGCCCUGAGCCCAUCUGGUGCUGUGCACCUGGUCCUUGUCCAGCCGAGGGCCUGGGGGCAGAAGAACACACCAUAGGGAGGCCCUUGUAUGGGUGUCUGCCCUAUGUGAGGUCAUAGAAUGUUAAAUCUAUUUUAAACGGUGAAACUGGAGAAUUUUCAUGUUAUUUUCAAUAAUAGUGGUAUCUAAAGAUGUAGGCAACAAGACUAGACCACAUUAAAUGCAUUUUGAUCUCUUUGAAUGCUACUGUGCUCUUGCGGUCGCACUAGUGUGGAAUUCUCGGGUGUCAAGG

Each binder was assayed against TDP-43 (Homo sapiens, UniProt Q13148 1-414) (assay: RNA Bind-n-Seq with designed 260-mer pool; 25 mM Tris-HCl, 150 mM KCl, 3 mM MgCl2, BSA (printed 500 mg/mL), 20 units/mL SUPERase IN; pH not stated; 500 nM RNA pool, 1 h, 4 C; TDP-43 5, 50, 500 nM; high values mean tight binding). Conditions: protein: recombinant; tags: SBP (GST cleaved off with PreScission; pGEX-GST-SBP).
Procedure, shortened: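 Recombinant SBP-tagged TDP-43 at 5, 50 or 500 nM was captured on streptavidin beads, then incubated 1 h at 4 °C with 500 nM of an in vitro-transcribed 260-nt 3′ UTR oligo pool in 25 mM Tris-HCl, 150 mM KCl, 3 mM MgCl2, BSA and SUPERase IN. Bound RNA was washed, eluted with biotin, reverse transcribed, PCR-amplified and sequenced. Binding is R, each oligo's mapped-read-normalized abundance in the bound sample divided by its abundance in input. Duplicates used two independent protein batches.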

TDP-43, sequence (Q13148 whole entry): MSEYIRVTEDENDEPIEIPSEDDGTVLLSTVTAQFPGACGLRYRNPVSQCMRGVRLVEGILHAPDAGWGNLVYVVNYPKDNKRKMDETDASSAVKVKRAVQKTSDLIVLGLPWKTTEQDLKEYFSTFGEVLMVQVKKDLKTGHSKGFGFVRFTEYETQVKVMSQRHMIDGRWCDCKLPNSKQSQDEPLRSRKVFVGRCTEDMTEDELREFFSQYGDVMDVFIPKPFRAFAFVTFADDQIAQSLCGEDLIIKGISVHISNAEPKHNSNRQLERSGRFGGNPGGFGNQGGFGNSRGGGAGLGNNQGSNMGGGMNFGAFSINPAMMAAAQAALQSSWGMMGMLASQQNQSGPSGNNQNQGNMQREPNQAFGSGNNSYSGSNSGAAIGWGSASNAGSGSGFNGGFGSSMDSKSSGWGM

Point of comparison: B12, binding signal 0.533 R (bound/input frequency ratio). Against it:
- B1 — lower, 0.393 R (bound/input frequency ratio)
- B2 — higher, 0.929 R (bound/input frequency ratio)
- B3 — lower, 0.473 R (bound/input frequency ratio)
- B4 — higher, 0.573 R (bound/input frequency ratio)
- B5 — lower, 0.446 R (bound/input frequency ratio)
- B6 — lower, 0.0492 R (bound/input frequency ratio)
- B7 — lower, 0.357 R (bound/input frequency ratio)
- B8 — higher, 1.1 R (bound/input frequency ratio)
- B9 — higher, 0.706 R (bound/input frequency ratio)
- B10 — higher, 2.71 R (bound/input frequency ratio)
- B11 — lower, 0.528 R (bound/input frequency ratio)
- B13 — higher, 1.32 R (bound/input frequency ratio)
